Where “and” joins values, the source holds several entries; their conditions need not be identical. Identical values can stand only once. Inconclusive results are not listed. Where a call stands in place of a potency, no number is given. Where a structure was tested more than once in an assay, its records may differ in their call. Calls of active or inactive are those of the source. Unless noted, the call rests on the fitted dose curve; in most records, active means well fitted curve in the direction sought with a large enough effect in the repeat runs; inconclusive means weak or mixed curves; inactive means no such curve, though single readings can be large; an effect the other way counts as inactive or inconclusive.
Assays:
[1] = molecular target: Progesterone receptor (Homo sapiens) (UniProt P06401); experiment: qHTS assay to identify small molecule agonists of the progesterone receptor (PR) signaling pathway (AID 1346784; calls by dose curve; further: nearly all actives have a fitted effect of over 30% in size; further: potency means the concentration at half of the fitted maximal effect)
Outline: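 Beta-lactamase reporter read-out: after 16 hr compound treatment at 37C and a further 2 hr at room temperature with LiveBLAzer B/G FRET substrate, fluorescence was measured in PR-UAS-bla HEK 293T cells grown in 2% charcoal-stripped serum.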

[2] = molecular target: Progesterone receptor (Homo sapiens) (UniProt P06401); experiment: qHTS assay to identify small molecule antagonists of the progesterone receptor (PR) signaling pathway (AID 1346795; active means well fitted inhibition curve with a large enough effect in the signal ratio in the repeat runs, not every such curve was filed as active; the % refers to the signal ratio; further: potency means the concentration at half of the fitted maximal effect)
Outline: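 Read-out is fluorescence from the LiveBLAzer B/G FRET substrate, cleaved by a UAS-controlled beta-lactamase in PR-UAS-bla HEK293T cells after 16 hr exposure to compound plus 1 nM promegestone (final), followed by 2 hr at room temperature.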

[3] = qHTS assay to identify small molecule antagonists of the progesterone receptor (PR) signaling pathway - cell viability counter screen (AID 1346798); further: nearly all actives have a fitted effect of over 50% in size; further: potency means the concentration at half of the fitted maximal effect;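 on activity change, negative = cytotoxicity: HEK293T PR-UAS-bla cells stimulated with the agonist R5020; series mostly up to about 92 µM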
Outline: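 HEK293T PR-UAS-bla, 2% charcoal-stripped FBS; 4 hr pre-plate; cpd + R5020, 16 h 37C; LiveBLAzer read first; then CellTiter-Glo 30 min RT, luminescence.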

[4] = qHTS assay to identify small molecule agonists of the progesterone receptor (PR) signaling pathway - cell viability counter screen (AID 1346799; calls by dose curve; further: nearly all actives have a fitted effect of over 45% in size; further: potency means the concentration at half of the fitted maximal effect)
Outline: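 Luminescence from CellTiter-Glo, added after the beta-lactamase FRET read in the same wells, gave cytotoxicity in PR-UAS-bla HEK293T cells treated with compounds for 16 hr at 37C.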

[5] = qHTS assay to identify small molecule antagonists of the TGF-beta/Smad signaling pathway - cell viability counter screen (AID 1346824); further: nearly all actives have a fitted effect of over 50% in size; further: potency means the concentration at half of the fitted maximal effect
Outline: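 Cytotoxicity counter-screen run in the same wells as the beta-lactamase Smad reporter read: CellTiter-Glo luminescence after 30 min at room temperature. HEK 293T SBE-bla cells had 5 hr compound exposure at 37 C with TGF-beta1 (0.25 ng/mL stock).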

[6] = qHTS assay to identify small molecule agonists of the TGF-beta/Smad signaling pathway - cell viability counter screen (AID 1346829); further: nearly all actives have a fitted effect of over 45% in size; further: potency means the concentration at half of the fitted maximal effect; on activity change, negative = cytotoxicity: top concentration of the series differs between compounds
Outline: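 Compound-treated SBE-bla HEK 293T cells (5 hr, 37 C) were assessed for viability with CellTiter-Glo in parallel with the reporter read.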

[7] = qHTS assay to identify small molecule agonists of the TGF-beta/Smad signaling pathway (AID 1346859; active means well fitted activation curve with a large enough effect in the signal ratio in the repeat runs, not every such curve was filed as active; the % refers to the signal ratio; further: series mostly up to about 77 µM)
Outline: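 SBE-bla HEK 293T, 4,000 cells/well, plated o/n; cpd in DMSO, 5 hr, 37 C/5% CO2; B/G FRET substrate 2 hr RT; ex 405, em 460/530 nm.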

[8] = molecular target: Thyrotropin-releasing hormone receptor (Homo sapiens) (UniProt P34981); experiment: qHTS assay to identify small molecule antagonists of the thyrotropin-releasing hormone receptor (TRHR) signaling pathway (AID 1346877; active means well fitted inhibition curve with a large enough effect in the repeat runs, not every such curve was filed as active; further: potency means the concentration at half of the fitted maximal effect; on activity, negative = inhibition: series mostly up to about 51 µM)
Outline: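 Antagonism is measured as suppression of the calcium response to 1 nM TRH in TRHR-HEK293 cells that have been dye-loaded for 2 h at 37 °C after overnight plating. Each compound is tested at 15 concentrations in triplicate.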

[9] = molecular target: Thyrotropin-releasing hormone receptor (Homo sapiens) (UniProt P34981); experiment: qHTS assay to identify small molecule agonists of the thyrotropin-releasing hormone receptor (TRHR) signaling pathway (AID 1346891; calls by dose curve; further: potency means the concentration at half of the fitted maximal effect; on activation: series mostly up to about 58 µM)
Outline: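 Intracellular calcium rise, read as fluorescence every second for 3 min, served as the agonist signal in dye-loaded HEK293 cells expressing TRHR; each compound ran at 15 concentrations in triplicate.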

[10] = Human pregnane X receptor (PXR) small molecule agonists, qHTS cell viability counter screen (AID 1346977); further: nearly all actives have a fitted effect of over 50% in size; further: potency means the concentration at half of the fitted maximal effect
Outline: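 PXR-Luc HepG2, 2,000 cells/well, 5% charcoal-stripped FBS; 5hr settle; cpd 24hr, 37C/5% CO2; CellTiter-Fluor at 23hr, read 1hr later (fluorescence).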

Chain of Progesterone receptor (Homo sapiens) (P06401 whole entry, looked up): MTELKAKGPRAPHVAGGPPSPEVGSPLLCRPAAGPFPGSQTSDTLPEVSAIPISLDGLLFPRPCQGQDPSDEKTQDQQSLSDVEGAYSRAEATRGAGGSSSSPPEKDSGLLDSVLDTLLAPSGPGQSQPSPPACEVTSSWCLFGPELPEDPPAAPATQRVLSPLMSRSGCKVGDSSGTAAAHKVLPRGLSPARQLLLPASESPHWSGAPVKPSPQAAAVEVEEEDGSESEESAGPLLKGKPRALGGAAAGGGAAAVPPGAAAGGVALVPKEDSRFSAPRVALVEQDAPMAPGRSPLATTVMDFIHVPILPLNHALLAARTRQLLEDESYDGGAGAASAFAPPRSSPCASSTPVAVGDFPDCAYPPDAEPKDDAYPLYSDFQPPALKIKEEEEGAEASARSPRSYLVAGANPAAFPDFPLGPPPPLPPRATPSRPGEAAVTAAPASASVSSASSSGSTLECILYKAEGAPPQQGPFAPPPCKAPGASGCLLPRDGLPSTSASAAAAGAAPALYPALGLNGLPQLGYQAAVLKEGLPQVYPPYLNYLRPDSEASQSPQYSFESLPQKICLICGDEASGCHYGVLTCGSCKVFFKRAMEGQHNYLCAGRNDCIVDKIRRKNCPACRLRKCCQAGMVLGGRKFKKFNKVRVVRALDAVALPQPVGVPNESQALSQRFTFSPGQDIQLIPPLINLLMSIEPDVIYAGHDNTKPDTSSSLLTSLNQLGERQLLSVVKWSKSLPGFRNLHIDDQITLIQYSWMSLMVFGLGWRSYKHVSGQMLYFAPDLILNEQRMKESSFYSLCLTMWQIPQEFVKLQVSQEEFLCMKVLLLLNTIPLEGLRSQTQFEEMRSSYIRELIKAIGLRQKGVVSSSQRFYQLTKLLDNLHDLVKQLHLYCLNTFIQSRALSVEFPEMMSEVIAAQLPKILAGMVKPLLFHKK
Chain of Thyrotropin-releasing hormone receptor (Homo sapiens) (P34981 whole entry, looked up): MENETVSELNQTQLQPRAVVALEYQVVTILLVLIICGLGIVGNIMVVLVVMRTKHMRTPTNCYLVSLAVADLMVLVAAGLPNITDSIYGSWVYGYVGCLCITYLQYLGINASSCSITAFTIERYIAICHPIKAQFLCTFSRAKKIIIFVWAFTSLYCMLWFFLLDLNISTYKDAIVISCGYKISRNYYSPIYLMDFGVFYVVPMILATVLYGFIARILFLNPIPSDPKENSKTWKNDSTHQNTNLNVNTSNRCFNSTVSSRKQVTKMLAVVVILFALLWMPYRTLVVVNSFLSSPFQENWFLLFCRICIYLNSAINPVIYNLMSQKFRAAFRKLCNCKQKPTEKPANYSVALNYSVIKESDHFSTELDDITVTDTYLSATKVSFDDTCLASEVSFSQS

SMILES	Potency [1]	Potency [2]	Potency [3]	Potency [4]	Potency [5]	Potency [6]	outcome [7]	Potency [8]	Potency [9]	Potency [10]	activation [1]	activity change, negative = inhibition [2]	activity change, negative = cytotoxicity [3]	activity change, negative = cytotoxicity [4]	activity, negative = inhibition [8]
O=C1NC(=O)C(c2ccccc2)(c2ccccc2)N1	inactive	inactive	inactive	inactive	inactive	inactive	inactive	inactive	inactive	inactive	–	–	–	–	–
F[B-](F)(F)F	inactive	inactive	inactive	inactive	inactive	inactive	inactive	inactive	inactive	inactive	–	–	–	–	–
CN1[C@@H]2CC(OC(=O)[C@H](CO)c3ccccc3)C[C@H]1[C@@H]1O[C@@H]12 (some centres undefined)	inactive	inactive	inactive	inactive	inactive	inactive	inactive	–	–	inactive	–	–	–	–	–
CCCCOC(=O)c1ccc(O)cc1	inactive	27.6 µM (active) and 27.3 µM (active) and 26.6 µM (active)	inactive	inactive	inactive	inactive	inactive	inactive	inactive	inactive	–	–	–	–	–
O=C1O[C@H]([C@@H](O)CO)C(O)=C1O	inactive	inactive	inactive	inactive	inactive	inactive	inactive	–	–	inactive	–	–	–	–	–
CCOC(N)=O	inactive	inactive	inactive	inactive	inactive	inactive	inactive	inactive	inactive	inactive	–	–	–	–	–
CCOc1ccc(NC(C)=O)cc1	inactive	inactive	inactive	inactive	inactive	inactive	inactive	inactive	inactive	inactive	–	–	–	–	–
O=c1[nH]cnc2c1ncn2[C@H]1CC[C@@H](CO)O1	inactive	inactive	inactive	inactive	inactive	inactive	inactive	–	–	inactive	–	–	–	–	–
C/C=C/C=C/C(=O)O	inactive	inactive	inactive	inactive	inactive	inactive	inactive	inactive	inactive	inactive	–	–	–	–	–
CC12CCC(CC1)C(C)(C)O2	inactive	inactive	inactive	inactive	inactive	inactive	inactive	inactive	inactive	inactive	–	–	–	–	–
CCN(CC)C(=O)c1cccc(C)c1	inactive	inactive	inactive	inactive	inactive	inactive	inactive	–	–	inactive	–	–	–	–	–
O=CC(=O)c1ccccc1	inactive	inactive	inactive	inactive	inactive	inactive	inactive	inactive	inactive	inactive	–	–	–	–	–
Nc1c2c(nc3ccccc13)CCCC2	inactive	inactive	inactive	inactive	inactive	inactive	inactive	inactive	inactive	54.5 µM (active)	–	–	–	–	–
CN(C)C(=O)Nc1ccc(Cl)c(Cl)c1	inactive	inactive	inactive	inactive	inactive	inactive	inactive	inactive	inactive	inactive	–	–	–	–	–
CN1CCC[C@H]1c1cccnc1	inactive	inactive	inactive	inactive	inactive	inactive	inactive	inactive	inactive	inactive	–	–	–	–	–
CC(=O)CC(c1ccccc1)c1c(O)c2ccccc2oc1=O (centres undefined)	inactive	inactive	inactive	inactive	inactive	inactive	inactive	–	–	inactive	–	–	–	–	–
CN(N=O)C(=O)N[C@@H]1[C@@H](O)[C@H](O)[C@@H](CO)O[C@@H]1O	inactive	inactive	inactive	inactive	inactive	inactive	inactive	inactive	inactive	inactive	–	–	–	–	–
CCN(Cc1c(F)cccc1Cl)c1c([N+](=O)[O-])cc(C(F)(F)F)cc1[N+](=O)[O-]	inactive	–	21.7 µM (active)	8.63 µM (active)	inactive	inactive	inactive	inactive	inactive	–	–	–	–	–	–
Oc1ccccc1	–	–	inactive	inactive	inactive	inactive	inactive	–	–	inactive	–	–	–	–	–
COc1ccc2cc(S(=O)(=O)N[C@H](CC(=O)N[C@H](Cc3ccc(CN4[C@H](C)CCC[C@@H]4C)cc3)C(=O)N(C)C(C)C)c3ccc4c(c3)OCO4)ccc2c1	inactive	57.9 µM (active)	–	29 µM (active)	–	–	–	–	–	13 µM (active)	–	–	–	–	–
CN1CCc2cccc3c2[C@H]1Cc1ccc(O)c(O)c1-3	inactive	–	inactive	–	inactive	inactive	inactive	inactive	inactive	–	–	–	–	–	–
CC/C(=C(\c1ccccc1)c1ccc(OCCN(C)C)cc1)c1ccccc1	inactive	–	–	–	–	55.3 µM (active) and inactive	inactive	12.1 µM (active) and inactive	15.6 µM (active) and inactive	–	–	–	–	–	–
O=C1OC2(c3ccccc31)c1cc(Br)c(O)c(Br)c1Oc1c2cc(Br)c(O)c1Br	inactive	–	inactive	inactive	inactive	inactive	–	–	–	4.93 µM (active) and 9.96 µM (active) and 13.3 µM (active)	–	–	–	–	–

SMILES	Potency [1]	Potency [2]	Potency [3]	Potency [4]	Potency [5]	Potency [6]	outcome [7]	Potency [8]	Potency [9]	Potency [10]	activation [1]	activity change, negative = inhibition [2]	activity change, negative = cytotoxicity [3]	activity change, negative = cytotoxicity [4]	activity, negative = inhibition [8]
CCc1nc(N)nc(N)c1-c1ccc(Cl)cc1	inactive	–	inactive	inactive	inactive	inactive and 16.9 µM (active)	inactive	–	–	49.3 µM (active)	–	–	–	–	–
Nc1ccc2c(c1)CN1C(=O)c3ccccc3C1=N2	–	–	–	–	–	–	–	–	8.27 µM (active)	–	-0.634% [at 19 µM] (inactive)	-14.5% [at 18.9 µM] (inactive)	-15.2% [at 18.9 µM] (inactive)	-25.1% [at 19 µM] (inactive)	-0.792% [at 10.5 µM] (inactive)
CN(C)C(=S)SC(=S)N(C)C	inactive	–	994 nM (active) and 969 nM (active) and 750 nM (active)	2.22 µM (active) and 1.22 µM (active) and 266 nM (active)	inactive	inactive	inactive	inactive	inactive	7.08 µM (active) and 545 nM (active) and 2.66 µM (active)	–	–	–	–	–
O=C(Nc1ncc([N+](=O)[O-])s1)c1cccs1	inactive	–	inactive	inactive	10.7 µM (active)	15.1 µM (active)	inactive	inactive	inactive	–	–	–	–	–	–
CC(O)(P(=O)(O)O)P(=O)(O)O	–	–	inactive	inactive	inactive	inactive	inactive	inactive	inactive	–	–	–	–	–	–
Nc1ccc([N+](=O)[O-])cc1O	–	–	–	–	–	inactive	inactive	–	–	–	–	–	–	–	–
COc1ccc2c(c1)c(CC(=O)O)c(C)n2C(=O)c1ccc(Cl)cc1	inactive	inactive	inactive	inactive	inactive	inactive	–	–	–	inactive	–	–	–	–	–
NC(=O)n1c(O)c(C(=O)c2cccs2)c2cc(Cl)ccc21	inactive	–	–	–	inactive	inactive	inactive	inactive	inactive	–	–	–	–	–	–
COc1ccc(C(Cl)=C(c2ccc(OC)cc2)c2ccc(OC)cc2)cc1	inactive	6.82 µM (active) and 5.45 µM (active) and 4.22 µM (active)	inactive	–	inactive	inactive	inactive	inactive	inactive	inactive	–	–	–	–	–
Nc1ccc(O)c([N+](=O)[O-])c1	–	–	–	–	inactive	inactive	inactive	inactive	inactive	–	–	–	–	–	–
C1CCC(C(CC2CCCCN2)C2CCCCC2)CC1 (centres undefined)	inactive	29.8 µM (active)	26.6 µM (active)	23.7 µM (active)	26.8 µM (active)	26.8 µM (active)	–	–	–	26.6 µM (active)	–	–	–	–	–
CC(=O)CCC(=O)O	–	–	inactive	inactive	inactive	inactive	inactive	–	–	–	–	–	–	–	–
Cc1cc(=O)oc2cc(O)ccc12	inactive	inactive	inactive	inactive	inactive	inactive	–	inactive	inactive	inactive	–	–	–	–	–
CN[C@H]1CC[C@@H](c2ccc(Cl)c(Cl)c2)c2ccccc21	inactive	–	–	inactive	inactive	–	inactive	–	–	–	–	–	–	–	–
O=C(O)CC(O)C(=O)O (centres undefined)	–	–	inactive	inactive	inactive	inactive	inactive	inactive	inactive	inactive	–	–	–	–	–
CC1(C)O[C@@H]2C[C@H]3[C@@H]4CCC5=CC(=O)C=C[C@]5(C)[C@@]4(F)[C@@H](O)C[C@]3(C)[C@]2(C(=O)CO)O1	3.5 nM (active) and 3.9 nM (active) and 3.8 nM (active)	–	inactive	inactive	inactive	inactive	inactive	–	–	–	–	–	–	–	–
C=C1CC[C@H](O)C/C1=C\C=C1/CCC[C@]2(C)[C@@H]([C@H](C)CCCC(C)C)CC[C@@H]12	–	–	–	–	inactive	inactive	inactive	inactive	inactive	–	–	–	–	–	–
CCCCCCCCCCCC[N+](C)(C)Cc1ccccc1	–	–	29.7 µM (active) and 33.5 µM (active)	8.47 µM (active) and 8.36 µM (active) and 10.6 µM (active)	48 µM (active) and 33.6 µM (active) and 23.9 µM (active)	48 µM (active) and 29.9 µM (active)	inactive	inactive	inactive	52.8 µM (active)	–	–	–	–	–
CCCCCCc1ccc(O)cc1O	inactive	27.4 µM (active) and 27.3 µM (active) and 23.7 µM (active)	–	–	inactive	inactive	inactive	inactive	inactive	inactive	–	–	–	–	–
CC(C)c1c(C(=O)Nc2ccccc2)c(-c2ccccc2)c(-c2ccc(F)cc2)n1CC[C@@H](O)C[C@@H](O)CC(=O)O	–	–	6.41 µM (active)	1.48 µM (active) and 227 nM (active) and 2.11 µM (active)	inactive	inactive	inactive	inactive	inactive	–	–	–	–	–	–
COc1ccc(OC(F)(F)F)cc1CN[C@H]1CCCN[C@H]1c1ccccc1	inactive	–	30.6 µM (active)	24.3 µM (active)	inactive	inactive	–	–	–	–	–	–	–	–	–
O=c1[nH]cc(F)c(=O)[nH]1	inactive	inactive	–	28.3 µM (active) and inactive	inactive	inactive	inactive	inactive	inactive	inactive	–	–	–	–	–
C1=CC2C3C=CC(C3)C2C1 (centres undefined)	inactive	–	inactive	–	inactive	inactive	inactive	–	34.1 µM (active)	–	–	–	–	–	–
